Assay results: PubChem BioAssay AID1159580 (chemical genetic matrix, 2015)
The whole screen tested about 5,500 compounds, of which about 2,000 (36%) were called active. Roughly 18% stayed inconclusive and do not appear here. No stated cut-off is given here; in the data, active means normalized growth mostly below about 0.91 (no sharp cut-off); inconclusive means no clear call, values can overlap the other calls; inactive means mostly above about 0.92. This is one part of the list.

Experiment: chemical genetic growth profiling, strain panel (AID 1159580);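 further: tested at 20 µM; growth read once vehicle control cultures reached saturation at 30 °C; 1 = growth at the plate median or of vehicle wells; lower values mean less growth of the strain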
Conditions: S. cerevisiae deletion strains, growth OD

Measured: normalized growth

O=C(O)C1CCCN(CCC=C(c2ccccc2)c2ccccc2)C1 (stereo not drawn)
inactive: locus YAL013W, strain DEP1, active compounds read low 1.04 | locus YAL040C, strain CLN3, active compounds read low 1.06 | locus YCL061C, strain MRC1 (second series), active compounds read low 1.01 | locus YDR150W, strain NUM1, active compounds read low 1.01 | locus YDR363W, strain ESC2, active compounds read low 1.02 | locus YER002W, strain NOP16, active compounds read low 1 | locus YGR078C, strain PAC10, active compounds read low 1.02 | locus YGR229C, strain SMI1, active compounds read low 1.04 | locus YMR263W, strain SAP30, active compounds read low 1.01 | locus YMR307W, strain GAS1, active compounds read low 1.01 | locus YNL153C, strain GIM3, active compounds read low 1.08 | locus YNL175C, strain NOP13, active compounds read low 0.999 | locus YNL197C, strain WHI3, active compounds read low 1 | locus YNL224C, strain SQS1, active compounds read low 0.997 | locus YNL322C, strain KRE1, active compounds read low 1.05 | locus YOR083W, strain WHI5 (second series), active compounds read low 1.04 | locus YPL055C, strain LGE1, active compounds read low 1.03 | locus YPL241C, strain CIN2, active compounds read low 1.01
